# Key:
# [1] = biological target: Ribosomal protein S6 kinase alpha-3 (Homo sapiens) (UniProt P51812); settings: at 0.1 µM
# [2] = biological target: Ribosomal protein S6 kinase alpha-3 (Homo sapiens) (UniProt P51812); settings: at 1 µM
# [3] = biological target: Ribosomal protein S6 kinase alpha-2 (Homo sapiens) (UniProt Q15349); settings: at 0.1 µM
# [4] = biological target: Ribosomal protein S6 kinase alpha-2 (Homo sapiens) (UniProt Q15349); settings: at 1 µM
# [5] = biological target: Ribosomal protein S6 kinase alpha-6 (Homo sapiens) (UniProt Q9UK32); settings: at 0.1 µM
# [6] = biological target: Ribosomal protein S6 kinase alpha-6 (Homo sapiens) (UniProt Q9UK32); settings: at 1 µM
# [7] = biological target: Serine/threonine-protein kinase Sgk1 (Homo sapiens) (UniProt O00141); settings: at 0.1 µM
# [8] = biological target: Serine/threonine-protein kinase Sgk1 (Homo sapiens) (UniProt O00141); settings: at 1 µM
# [9] = biological target: Serine/threonine-protein kinase Sgk2 (Homo sapiens) (UniProt Q9HBY8); settings: at 0.1 µM
# Serine/threonine-protein kinase Sgk2 (Homo sapiens), sequence (Q9HBY8 whole entry): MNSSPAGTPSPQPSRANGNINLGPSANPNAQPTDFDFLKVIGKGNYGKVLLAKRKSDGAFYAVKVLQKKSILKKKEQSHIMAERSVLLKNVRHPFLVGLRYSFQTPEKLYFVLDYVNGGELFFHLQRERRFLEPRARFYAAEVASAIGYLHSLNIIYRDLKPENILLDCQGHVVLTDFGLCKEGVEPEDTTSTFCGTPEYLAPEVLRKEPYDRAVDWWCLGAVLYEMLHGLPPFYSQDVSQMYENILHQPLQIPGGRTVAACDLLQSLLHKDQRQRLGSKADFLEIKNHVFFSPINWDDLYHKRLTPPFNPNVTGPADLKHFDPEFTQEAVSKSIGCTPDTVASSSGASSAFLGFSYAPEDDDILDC
# [10] = biological target: Serine/threonine-protein kinase Sgk2 (Homo sapiens) (UniProt Q9HBY8); settings: at 1 µM
# [11] = biological target: Serine/threonine-protein kinase Sgk3 (Homo sapiens) (UniProt Q96BR1); settings: at 0.1 µM
# Serine/threonine-protein kinase Sgk3 (Homo sapiens), sequence (Q96BR1 whole entry): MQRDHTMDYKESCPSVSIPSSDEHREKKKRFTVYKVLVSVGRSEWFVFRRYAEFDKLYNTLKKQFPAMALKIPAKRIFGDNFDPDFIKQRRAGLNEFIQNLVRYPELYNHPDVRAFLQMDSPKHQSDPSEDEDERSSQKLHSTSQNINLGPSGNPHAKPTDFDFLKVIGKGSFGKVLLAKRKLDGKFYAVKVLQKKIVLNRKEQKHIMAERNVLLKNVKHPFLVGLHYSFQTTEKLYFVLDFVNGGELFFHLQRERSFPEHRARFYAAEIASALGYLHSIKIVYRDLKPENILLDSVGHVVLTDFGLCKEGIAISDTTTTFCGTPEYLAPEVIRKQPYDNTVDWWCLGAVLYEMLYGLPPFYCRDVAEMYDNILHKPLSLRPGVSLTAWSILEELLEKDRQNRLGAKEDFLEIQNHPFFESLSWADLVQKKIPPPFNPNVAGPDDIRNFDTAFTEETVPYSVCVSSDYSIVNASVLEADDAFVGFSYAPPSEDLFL
# [12] = biological target: Serine/threonine-protein kinase Sgk3 (Homo sapiens) (UniProt Q96BR1); settings: at 1 µM
# [13] = biological target: 5'-AMP-activated protein kinase catalytic subunit alpha-1 (Homo sapiens) (UniProt Q13131); settings: at 0.1 µM
# [14] = biological target: 5'-AMP-activated protein kinase catalytic subunit alpha-1 (Homo sapiens) (UniProt Q13131); settings: at 1 µM
# [15] = biological target: 5'-AMP-activated protein kinase catalytic subunit alpha-2 (Homo sapiens) (UniProt P54646); settings: at 0.1 µM
# [16] = biological target: 5'-AMP-activated protein kinase catalytic subunit alpha-2 (Homo sapiens) (UniProt P54646); settings: at 1 µM
# [17] = biological target: NUAK family SNF1-like kinase 1 (Homo sapiens) (UniProt O60285); settings: at 0.1 µM
# [18] = biological target: NUAK family SNF1-like kinase 1 (Homo sapiens) (UniProt O60285); settings: at 1 µM
# [19] = biological target: Serine/threonine-protein kinase BRSK1 (Homo sapiens) (UniProt Q8TDC3); settings: at 0.1 µM
# [20] = biological target: Serine/threonine-protein kinase BRSK1 (Homo sapiens) (UniProt Q8TDC3); settings: at 1 µM
# [21] = biological target: Serine/threonine-protein kinase BRSK2 (Homo sapiens) (UniProt Q8IWQ3); settings: at 0.1 µM
# [22] = biological target: Serine/threonine-protein kinase BRSK2 (Homo sapiens) (UniProt Q8IWQ3); settings: at 1 µM
# [23] = biological target: Calcium/calmodulin-dependent protein kinase type 1D (Homo sapiens) (UniProt Q8IU85); settings: at 0.1 µM
# [24] = biological target: Calcium/calmodulin-dependent protein kinase type 1D (Homo sapiens) (UniProt Q8IU85); settings: at 1 µM
# [25] = biological target: Calcium/calmodulin-dependent protein kinase type II subunit alpha (Homo sapiens) (UniProt Q9UQM7); settings: at 0.1 µM
# Calcium/calmodulin-dependent protein kinase type II subunit alpha (Homo sapiens), sequence (Q9UQM7 whole entry): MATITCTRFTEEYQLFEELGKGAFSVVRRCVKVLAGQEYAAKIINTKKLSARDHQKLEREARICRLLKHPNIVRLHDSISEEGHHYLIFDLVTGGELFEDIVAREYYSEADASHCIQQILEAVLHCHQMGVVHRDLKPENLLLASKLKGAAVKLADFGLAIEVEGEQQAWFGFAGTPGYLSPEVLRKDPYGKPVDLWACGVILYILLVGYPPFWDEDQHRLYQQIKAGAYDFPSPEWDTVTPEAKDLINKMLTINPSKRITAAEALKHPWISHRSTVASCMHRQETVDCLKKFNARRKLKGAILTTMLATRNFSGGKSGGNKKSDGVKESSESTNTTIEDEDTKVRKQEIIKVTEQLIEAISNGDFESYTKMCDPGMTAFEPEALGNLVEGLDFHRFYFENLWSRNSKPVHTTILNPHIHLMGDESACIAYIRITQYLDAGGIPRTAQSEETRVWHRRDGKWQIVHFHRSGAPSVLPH
# [26] = biological target: Calcium/calmodulin-dependent protein kinase type II subunit alpha (Homo sapiens) (UniProt Q9UQM7); settings: at 1 µM
# [27] = biological target: Calcium/calmodulin-dependent protein kinase type II subunit delta (Homo sapiens) (UniProt Q13557); settings: at 0.1 µM
# Calcium/calmodulin-dependent protein kinase type II subunit delta (Homo sapiens), sequence (Q13557 whole entry): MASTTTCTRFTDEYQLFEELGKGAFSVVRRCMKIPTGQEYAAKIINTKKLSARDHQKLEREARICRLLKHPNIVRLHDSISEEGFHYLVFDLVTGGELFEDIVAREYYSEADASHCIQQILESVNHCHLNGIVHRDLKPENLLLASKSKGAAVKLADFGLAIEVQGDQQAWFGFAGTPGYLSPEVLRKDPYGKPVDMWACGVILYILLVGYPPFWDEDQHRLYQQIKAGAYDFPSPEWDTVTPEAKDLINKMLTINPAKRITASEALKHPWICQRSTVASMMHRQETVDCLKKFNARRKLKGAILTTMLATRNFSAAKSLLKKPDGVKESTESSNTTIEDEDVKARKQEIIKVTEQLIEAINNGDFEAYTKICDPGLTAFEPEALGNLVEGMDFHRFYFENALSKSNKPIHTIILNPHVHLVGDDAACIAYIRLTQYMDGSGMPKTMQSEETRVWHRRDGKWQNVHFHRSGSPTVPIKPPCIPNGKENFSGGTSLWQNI
# [28] = biological target: Calcium/calmodulin-dependent protein kinase type II subunit delta (Homo sapiens) (UniProt Q13557); settings: at 1 µM
# [29] = biological target: Calcium/calmodulin-dependent protein kinase type IV (Homo sapiens) (UniProt Q16566); settings: at 0.1 µM
# [30] = biological target: Calcium/calmodulin-dependent protein kinase type IV (Homo sapiens) (UniProt Q16566); settings: at 1 µM
# [31] = biological target: Serine/threonine-protein kinase Chk1 (Homo sapiens) (UniProt O14757); settings: at 0.1 µM
# Serine/threonine-protein kinase Chk1 (Homo sapiens), sequence (O14757 whole entry): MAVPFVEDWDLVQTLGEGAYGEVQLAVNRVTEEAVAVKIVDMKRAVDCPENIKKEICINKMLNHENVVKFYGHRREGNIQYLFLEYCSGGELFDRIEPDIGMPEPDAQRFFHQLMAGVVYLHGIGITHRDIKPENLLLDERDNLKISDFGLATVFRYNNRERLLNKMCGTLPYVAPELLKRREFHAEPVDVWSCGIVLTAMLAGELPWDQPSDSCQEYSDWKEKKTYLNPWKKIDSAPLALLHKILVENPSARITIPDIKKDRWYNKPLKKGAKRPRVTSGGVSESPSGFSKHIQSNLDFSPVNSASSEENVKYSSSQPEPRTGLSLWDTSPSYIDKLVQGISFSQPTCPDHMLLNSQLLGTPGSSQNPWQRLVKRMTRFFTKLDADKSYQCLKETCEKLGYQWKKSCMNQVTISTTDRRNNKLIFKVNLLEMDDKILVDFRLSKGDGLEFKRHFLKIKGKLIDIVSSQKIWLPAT
# [32] = biological target: Serine/threonine-protein kinase Chk1 (Homo sapiens) (UniProt O14757); settings: at 1 µM
# [33] = biological target: Serine/threonine-protein kinase Chk2 (Homo sapiens) (UniProt O96017); settings: at 0.1 µM
# [34] = biological target: Serine/threonine-protein kinase Chk2 (Homo sapiens) (UniProt O96017); settings: at 1 µM
# [35] = biological target: Death-associated protein kinase 1 (Homo sapiens) (UniProt P53355); settings: at 0.1 µM
# [36] = biological target: Death-associated protein kinase 1 (Homo sapiens) (UniProt P53355); settings: at 1 µM
# [37] = biological target: Serine/threonine-protein kinase DCLK2 (Homo sapiens) (UniProt Q8N568); settings: at 0.1 µM
# [38] = biological target: Serine/threonine-protein kinase DCLK2 (Homo sapiens) (UniProt Q8N568); settings: at 1 µM
# [39] = biological target: MAP kinase-activated protein kinase 2 (Homo sapiens) (UniProt P49137); settings: at 0.1 µM
# [40] = biological target: MAP kinase-activated protein kinase 2 (Homo sapiens) (UniProt P49137); settings: at 1 µM
# [41] = biological target: MAP kinase-activated protein kinase 3 (Homo sapiens) (UniProt Q16644); settings: at 0.1 µM
# MAP kinase-activated protein kinase 3 (Homo sapiens), sequence (Q16644 whole entry, looked up): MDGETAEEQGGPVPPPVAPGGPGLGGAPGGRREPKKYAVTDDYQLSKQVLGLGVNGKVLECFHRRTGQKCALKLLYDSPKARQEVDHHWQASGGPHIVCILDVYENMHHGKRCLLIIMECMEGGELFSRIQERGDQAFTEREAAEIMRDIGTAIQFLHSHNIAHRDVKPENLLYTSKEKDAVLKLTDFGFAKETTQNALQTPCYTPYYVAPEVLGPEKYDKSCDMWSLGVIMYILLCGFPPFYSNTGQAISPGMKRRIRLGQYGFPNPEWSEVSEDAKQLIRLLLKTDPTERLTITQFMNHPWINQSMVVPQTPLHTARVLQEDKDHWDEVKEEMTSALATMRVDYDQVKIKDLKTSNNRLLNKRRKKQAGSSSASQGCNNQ
# [42] = biological target: MAP kinase-activated protein kinase 3 (Homo sapiens) (UniProt Q16644); settings: at 1 µM
# [43] = biological target: Serine/threonine-protein kinase MARK1 (Homo sapiens) (UniProt Q9P0L2); settings: at 0.1 µM
# Serine/threonine-protein kinase MARK1 (Homo sapiens), sequence (Q9P0L2 whole entry, looked up): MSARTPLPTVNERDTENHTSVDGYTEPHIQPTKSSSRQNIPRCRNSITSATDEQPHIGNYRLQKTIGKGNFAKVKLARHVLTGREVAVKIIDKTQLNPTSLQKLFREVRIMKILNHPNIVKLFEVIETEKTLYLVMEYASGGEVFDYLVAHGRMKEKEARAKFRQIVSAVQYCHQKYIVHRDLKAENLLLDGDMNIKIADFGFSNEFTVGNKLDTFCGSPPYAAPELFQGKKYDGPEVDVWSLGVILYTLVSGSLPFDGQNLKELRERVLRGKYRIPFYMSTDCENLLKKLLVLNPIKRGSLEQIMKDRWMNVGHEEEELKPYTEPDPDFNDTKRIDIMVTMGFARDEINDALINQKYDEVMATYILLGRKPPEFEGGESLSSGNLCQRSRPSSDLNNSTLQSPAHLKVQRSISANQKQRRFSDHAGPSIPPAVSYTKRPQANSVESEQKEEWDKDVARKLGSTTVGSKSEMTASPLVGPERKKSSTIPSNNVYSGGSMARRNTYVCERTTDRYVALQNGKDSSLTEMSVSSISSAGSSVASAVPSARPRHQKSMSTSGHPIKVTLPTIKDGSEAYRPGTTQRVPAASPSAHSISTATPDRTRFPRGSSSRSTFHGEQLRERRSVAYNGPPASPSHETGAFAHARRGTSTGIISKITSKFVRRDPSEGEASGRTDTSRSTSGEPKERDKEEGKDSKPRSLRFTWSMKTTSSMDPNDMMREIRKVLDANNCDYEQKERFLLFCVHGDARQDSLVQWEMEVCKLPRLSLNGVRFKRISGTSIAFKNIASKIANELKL
# [44] = biological target: Serine/threonine-protein kinase MARK1 (Homo sapiens) (UniProt Q9P0L2); settings: at 1 µM
# [45] = biological target: MAP/microtubule affinity-regulating kinase 3 (Homo sapiens) (UniProt P27448); settings: at 0.1 µM
# [46] = biological target: MAP/microtubule affinity-regulating kinase 3 (Homo sapiens) (UniProt P27448); settings: at 1 µM
# [47] = biological target: MAP/microtubule affinity-regulating kinase 4 (Homo sapiens) (UniProt Q96L34); settings: at 0.1 µM
# [48] = biological target: MAP/microtubule affinity-regulating kinase 4 (Homo sapiens) (UniProt Q96L34); settings: at 1 µM
# [49] = biological target: Maternal embryonic leucine zipper kinase (Homo sapiens) (UniProt Q14680); settings: at 0.1 µM
# Maternal embryonic leucine zipper kinase (Homo sapiens), sequence (Q14680 whole entry, looked up): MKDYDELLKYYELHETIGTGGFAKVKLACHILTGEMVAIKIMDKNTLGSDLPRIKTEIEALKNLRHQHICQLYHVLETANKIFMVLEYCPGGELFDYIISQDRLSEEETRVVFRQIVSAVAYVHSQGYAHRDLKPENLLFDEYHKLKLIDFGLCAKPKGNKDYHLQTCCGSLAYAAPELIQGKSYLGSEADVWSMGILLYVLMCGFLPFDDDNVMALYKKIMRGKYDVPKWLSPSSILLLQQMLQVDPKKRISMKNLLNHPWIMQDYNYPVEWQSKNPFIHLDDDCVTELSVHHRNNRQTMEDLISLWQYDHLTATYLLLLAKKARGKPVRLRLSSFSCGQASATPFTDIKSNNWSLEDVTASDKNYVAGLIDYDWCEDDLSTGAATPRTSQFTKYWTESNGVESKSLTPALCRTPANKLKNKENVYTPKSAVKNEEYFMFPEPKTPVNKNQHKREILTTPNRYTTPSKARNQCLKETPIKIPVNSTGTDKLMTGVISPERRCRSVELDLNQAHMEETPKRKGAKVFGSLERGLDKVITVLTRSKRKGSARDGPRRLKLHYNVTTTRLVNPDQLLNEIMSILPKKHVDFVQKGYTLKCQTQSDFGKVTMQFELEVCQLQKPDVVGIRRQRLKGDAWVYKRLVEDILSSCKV
# [50] = biological target: Maternal embryonic leucine zipper kinase (Homo sapiens) (UniProt Q14680); settings: at 1 µM
# [51] = biological target: MAP kinase-interacting serine/threonine-protein kinase 1 (Homo sapiens) (UniProt Q9BUB5); settings: at 0.1 µM
# [52] = biological target: MAP kinase-interacting serine/threonine-protein kinase 1 (Homo sapiens) (UniProt Q9BUB5); settings: at 1 µM
# [53] = biological target: MAP kinase-interacting serine/threonine-protein kinase 2 (Homo sapiens) (UniProt Q9HBH9); settings: at 0.1 µM
# [54] = biological target: MAP kinase-interacting serine/threonine-protein kinase 2 (Homo sapiens) (UniProt Q9HBH9); settings: at 1 µM
# [55] = biological target: Serine/threonine-protein kinase MARK2 (Homo sapiens) (UniProt Q7KZI7); settings: at 0.1 µM
# [56] = biological target: Serine/threonine-protein kinase MARK2 (Homo sapiens) (UniProt Q7KZI7); settings: at 1 µM
# Ribosomal protein S6 kinase alpha-3 (Homo sapiens), sequence (P51812 whole entry): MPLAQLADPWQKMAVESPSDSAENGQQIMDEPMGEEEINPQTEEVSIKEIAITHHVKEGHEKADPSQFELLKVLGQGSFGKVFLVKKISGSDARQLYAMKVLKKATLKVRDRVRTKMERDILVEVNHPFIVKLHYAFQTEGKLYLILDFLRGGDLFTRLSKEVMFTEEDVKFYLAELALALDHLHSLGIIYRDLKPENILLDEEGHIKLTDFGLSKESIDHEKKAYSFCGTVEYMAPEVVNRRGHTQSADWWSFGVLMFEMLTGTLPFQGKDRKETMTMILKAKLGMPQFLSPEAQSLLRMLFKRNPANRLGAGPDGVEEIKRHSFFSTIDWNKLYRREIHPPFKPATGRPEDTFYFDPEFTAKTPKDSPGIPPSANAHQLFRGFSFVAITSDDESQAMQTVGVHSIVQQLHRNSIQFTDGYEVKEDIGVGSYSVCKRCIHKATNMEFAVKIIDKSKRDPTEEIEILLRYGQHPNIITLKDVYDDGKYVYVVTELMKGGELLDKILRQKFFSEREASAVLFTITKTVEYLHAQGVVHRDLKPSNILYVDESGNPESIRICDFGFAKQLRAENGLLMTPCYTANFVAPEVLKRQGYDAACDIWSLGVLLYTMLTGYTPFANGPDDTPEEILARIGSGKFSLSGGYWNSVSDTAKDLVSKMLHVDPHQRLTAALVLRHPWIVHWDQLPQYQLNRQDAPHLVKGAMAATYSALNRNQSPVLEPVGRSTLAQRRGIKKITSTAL
smiles,measurement,setting,value
CNC(=O)Oc1cc(C)c(/C=C/c2cncc(C(=O)NC)c2)c(C)c1,inhibition,[1],1.05%
same,inhibition,[2],3.39%
same,inhibition,[3],1.4%
same,inhibition,[4],3.44%
same,inhibition,[5],1.15%
same,inhibition,[6],2.66%
same,inhibition,[7],3.01%
same,inhibition,[8],0.19%
same,inhibition,[9],1.73%
same,inhibition,[10],0.22%
same,inhibition,[11],1.34%
same,inhibition,[12],0.65%
same,inhibition,[13],2.14%
same,inhibition,[14],0.11%
same,inhibition,[15],-0.38%
same,inhibition,[16],2.44%
same,inhibition,[17],-1.06%
same,inhibition,[18],4.07%
same,inhibition,[19],2.89%
same,inhibition,[20],12%
same,inhibition,[21],1.79%
same,inhibition,[22],7.68%
same,inhibition,[23],0.95%
same,inhibition,[24],2.36%
same,inhibition,[25],3.17%
same,inhibition,[26],4.72%
same,inhibition,[27],4.03%
same,inhibition,[28],5.12%
same,inhibition,[29],1.23%
same,inhibition,[30],0.1%
same,inhibition,[31],-2.68%
same,inhibition,[32],-3.25%
same,inhibition,[33],-3.08%
same,inhibition,[34],0.64%
same,inhibition,[35],-4.67%
same,inhibition,[36],-3.09%
same,inhibition,[37],1.08%
same,inhibition,[38],-1.11%
same,inhibition,[39],-2.03%
same,inhibition,[40],-2.01%
same,inhibition,[41],-3.36%
same,inhibition,[42],-4.16%
same,inhibition,[43],1.32%
same,inhibition,[44],0.49%
same,inhibition,[45],3.32%
same,inhibition,[46],5.19%
same,inhibition,[47],0.21%
same,inhibition,[48],0.46%
same,inhibition,[49],1.41%
same,inhibition,[50],3.48%
same,inhibition,[51],5.31%
same,inhibition,[52],30.7%
same,inhibition,[53],3.17%
same,inhibition,[54],25.1%
same,inhibition,[55],-0.87%
same,inhibition,[56],0.31%

# From ChEMBL document CHEMBL1961873, “Compounds: GSK PKIS; Assays: Nanosyn kinase panel” (2012)
